{"source": "PubChem BioAssay AID449762", "about": "(Southern Research Specialized Biocontainment Screening …, 2010)", "note": "Several values for one entry are separate records, joined by “and”; a condition that tells them apart may be missing. Equal values may be shown once. Among all 330,000 compounds or so, about 1,900 (0.58%) were called active. Roughly 4% stayed inconclusive and do not appear here. These entries were drawn from the full list. Potency and affinity values are given separately. Values without a mark were called inactive. Cut-off read from the data, not from the text of the source: inconclusive = inhibition above about 70% without an active follow-up result; inactive = below that.", "data": [{"experiment": "M. tuberculosis growth inhibition, HTS (AID 449762);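 note: bacterial growth assessed after seven days of incubation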", "details": "M. tuberculosis H37Rv growth inhibition, 7H9 media; at 25 µM; hits give high values", "values": [{"compound": "COCCCN1C(=O)c2ccc(C(=O)Nc3cccc(OC)c3)cc2C1=O", "inhibition": "-8.36%"}, {"compound": "COc1ccc(CCNC(=O)c2ccc([N+](=O)[O-])cc2Cl)cc1OC", "inhibition": "-2.83%"}, {"compound": "CCc1cc(C(=O)NC2CCCN(Cc3ccccc3F)C2)n(C)n1", "note": "(configuration not stated)", "inhibition": "6.68%"}, {"compound": "CC(C)CN(C(=O)CCC(=O)OC(C)C(=O)Nc1cccc(C#N)c1)c1c(N)n(CC(C)C)c(=O)[nH]c1=O", "note": "(configuration not stated)", "inhibition": "-4.92%"}, {"compound": "COC(=O)CSc1nnc(COc2ccc3ccccc3c2)o1", "inhibition": "-6.41%"}, {"compound": "CCOC(=O)CSc1nnc(COc2ccc3ccccc3c2)o1", "inhibition": "6.46%"}, {"compound": "COc1ccc(N2CCN(C(=O)CCS(=O)(=O)c3ccc4c(c3)NC(=O)C(C)S4)CC2)cc1", "note": "(configuration not stated)", "inhibition": "6.18%"}, {"compound": "Cc1ccc(C(=O)Oc2ccc(Br)cc2C(=S)N2CCOCC2)cc1", "inhibition": "11.3%"}, {"compound": "O=Cc1c(NCc2ccc(Cl)cc2)c2ccccc2[nH]c1=O", "inhibition": "2.94%"}, {"compound": "CCCN(CC(=O)Nc1ccccc1OC)C(=O)CCC(=O)c1ccc(OCC)cc1", "inhibition": "3.5%"}, {"compound": "CCc1ccc(CNC(=O)C2Cc3cc(S(=O)(=O)N4CCCC4)ccc3N2C(C)=O)cc1", "note": "(configuration not stated)", "inhibition": "-2.81%"}, {"compound": "CSc1ccc(CNC(=O)C2Cc3cc(S(=O)(=O)N4CCCC4)ccc3N2C(C)=O)cc1", "note": "(configuration not stated)", "inhibition": "2.84%"}, {"compound": "C=CCN(CC=C)C(=O)C[n+]1ccc(C(N)=O)cc1", "inhibition": "6.91%"}, {"compound": "COCCN1C(=O)C(=O)/C(=C(/O)c2ccc(S(=O)(=O)N3CCCCC3)cc2)C1c1ccc(O)c(OC)c1", "note": "(configuration not stated)", "inhibition": "-2.3%"}, {"compound": "CN(c1ccccc1)S(=O)(=O)c1cccc(NC(=O)CSc2nnc(N)s2)c1", "inhibition": "3.34%"}, {"compound": "O=C(CC1(O)C(=O)Nc2ccc(Br)cc21)c1ccc2c(c1)OCO2", "note": "(configuration not stated)", "inhibition": "-6.14%"}, {"compound": "O=C1Nc2ccc(Br)cc2/C1=C/c1ccc(C(=O)O)cc1", "inhibition": "0.13%"}, {"compound": "CC(C)C(=O)Nc1c2c(nn1-c1ccc([N+](=O)[O-])cc1)CS(=O)(=O)C2", "inhibition": "3.07%"}, {"compound": "Cc1ccc(F)cc1NC(=O)c1c(-c2ccccc2)noc1C", "inhibition": "-8.46%"}, {"compound": "CCOc1ccc(C(=O)Nc2ccc3nc(N4CCN(CC)CC4)cc(C)c3c2)cc1", "inhibition": "43.7%"}, {"compound": "CCOc1[nH]n(-c2ccccc2)c(=O)c1C=Nc1ccccc1", "inhibition": "19%"}, {"compound": "CCOc1[nH]n(-c2ccccc2)c(=O)c1C=Nc1ccc(C)cc1", "inhibition": "9.52%"}, {"compound": "Cc1ccccc1-n1c(-c2ccc([N+](=O)[O-])cc2)nc2ccccc2c1=O", "inhibition": "2.55%"}, {"compound": "COc1ccc(NC(C)=O)c(C)c1", "inhibition": "-2.52%"}, {"compound": "c1ccc(-c2n[nH]c(-c3ccccn3)n2)nc1", "inhibition": "-3.4% and -2.35%"}, {"compound": "c1ccc(-c2nc(-c3ccncc3)n[nH]2)nc1", "inhibition": "-0.34%"}, {"compound": "O=C(NCc1ccccc1F)c1cc(=O)[nH]c2ccccc12", "inhibition": "1.18%"}, {"compound": "Cc1ccc2nsnc2c1S(=O)(=O)N1CCOCC1", "inhibition": "-4.54%"}, {"compound": "COc1ccc(CCNC(=O)c2ccc(CNS(=O)(=O)c3cc(C)ccc3C)cc2)cc1OC", "inhibition": "-3.98%"}, {"compound": "O=S(=O)(Nc1ccccn1)c1ccc(Br)cc1", "inhibition": "10.2%"}, {"compound": "Cc1c(NS(=O)(=O)c2ccc(Br)cc2)c(=O)n(-c2ccccc2)n1C", "inhibition": "0.05%"}, {"compound": "O=C(c1cc(F)ccc1F)C1CCCN(CCCc2ccccc2)C1", "note": "(configuration not stated)", "inhibition": "10.3%"}, {"compound": "CC(CCc1ccccc1)NC(=O)COC(=O)C1CCC(C(C)(C)C)CC1", "note": "(configuration not stated)", "inhibition": "6.62%"}, {"compound": "CN1CCc2c(OCC(=O)N3CCC(Cc4ccccc4)CC3)cccc2C1=O", "inhibition": "5.02%"}, {"compound": "Cc1cc(NC(=O)c2cccs2)n(-c2nc3ccccc3[nH]2)n1", "inhibition": "57.9%"}, {"compound": "Cc1cc(NC(=O)c2ccc(C)s2)n(-c2nc3ccccc3[nH]2)n1", "inhibition": "56.9%"}, {"compound": "CCn1nnnc1SCC(=O)N1CCCCC1", "inhibition": "0.5%"}, {"compound": "O=C1N/C(=N/N=C/c2ccc(O)cc2)SC1Cc1ccccc1", "note": "(configuration not stated)", "inhibition": "-5.03%"}, {"compound": "O=C1NC(=Nc2ccccc2)SC1Cc1ccccc1", "note": "(configuration not stated)", "inhibition": "-10.5%"}, {"compound": "CCC(Sc1nc2ccc(N)cc2s1)C(=O)Nc1nccs1", "note": "(configuration not stated)", "inhibition": "61%"}, {"compound": "C[n+]1cnn2c1SCC1(COC1)C2", "inhibition": "3.72%"}, {"compound": "O=C(CNC(=O)c1ccc(F)cc1)c1ccc(Cl)cc1", "inhibition": "6.46%"}, {"compound": "O=C(CNC(=O)c1ccc(Cl)cc1)c1ccccc1", "inhibition": "-1.27%"}, {"compound": "C=C(C)Cn1c(C)cc(C)c(S(=O)(=O)c2cccc(C)c2)c1=O", "inhibition": "-7.99%"}, {"compound": "CCOc1cc(CNc2ccc(Br)cc2)cc(Br)c1OCC(=O)NC(C)(C)C", "inhibition": "-3.44%"}, {"compound": "CC(=O)c1ccc(N2CCN(C(=O)c3cc4c(C)nc5ccccc5c4o3)CC2)cc1", "inhibition": "4.42%"}, {"compound": "Cc1nc2ccccc2c2oc(C(=O)N3CCN(c4ccc([N+](=O)[O-])cc4)CC3)cc12", "inhibition": "26.2%"}]}]}
